Assay outcomes as filed in PubChem.
In the library only some 2% were active in any assay of this set; here they are far more common.
Gli-Sufu antag: Gli-Sufu pathway antagonism; Sufu-KO-LIGHT fibroblasts, Gli luciferase reporter luminescence; inhibition, % at 5 µM; hit rate 0.74% among 340,000; AID 588413;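 active = inhibition above about 55%, limit read from the data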;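 also: 0% = DMSO-treated cells and 100% = wells with medium but no cells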
697 NFkB inh: lowers PMA/ionomycin-induced NF-kB signal in 697 B cells | 697 B-cell NF-kB luciferase reporter, 16 h | inhibition, % at 4 µM | hit rate 0.33% among 330,000 | AID 435022; in the data active = inhibition above about 35%
Jurkat NFkB inh: inhibitors of the PMA/ionomycin-induced NF-kB reporter in Jurkat cells. PMA/ionomycin-induced NF-kB luciferase reporter, luminescence. inhibition, % at 4 µM. hit rate 0.53% among 330,000; in the data active = inhibition above about 50%
GalR3 antagonist: antagonists of human GalR3 | O60755 | HEK293 GalR3-CNG cAMP membrane potential fluorescence; galR3 body fused to GalR1 C-terminus | inhibition, % at 3 µM | hit rate 0.44% among 360,000;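 active = inhibition above the screen-wide average plus 3 SD, cut at about 13% in these data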;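 also: forskolin and galanin both at EC90 stimulate the cells; cAMP rise reported by CNG channel membrane potential dye signal; 0% = forskolin plus galanin with DMSO and 100% = forskolin alone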
NR2F2 inh: inhibitors of human COUP-TFII (NR2F2); HEK293T NGFI-A luciferase reporter, luminescence; AID 686940; inhibition, % at 8.6 µM; hit rate 0.7% among 370,000; P24468;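 active = inhibition above a per-plate cutoff, mean inhibition of test wells between control levels plus 3 SD, cut at about 38% in these data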;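 also: cells cotransfected with COUP-TFII expression vector driving the NGFI-A reporter; 0% = median of COUP-TF2 test wells and 100% = reporter-only cells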
Target sequence (P24468 whole entry, looked up): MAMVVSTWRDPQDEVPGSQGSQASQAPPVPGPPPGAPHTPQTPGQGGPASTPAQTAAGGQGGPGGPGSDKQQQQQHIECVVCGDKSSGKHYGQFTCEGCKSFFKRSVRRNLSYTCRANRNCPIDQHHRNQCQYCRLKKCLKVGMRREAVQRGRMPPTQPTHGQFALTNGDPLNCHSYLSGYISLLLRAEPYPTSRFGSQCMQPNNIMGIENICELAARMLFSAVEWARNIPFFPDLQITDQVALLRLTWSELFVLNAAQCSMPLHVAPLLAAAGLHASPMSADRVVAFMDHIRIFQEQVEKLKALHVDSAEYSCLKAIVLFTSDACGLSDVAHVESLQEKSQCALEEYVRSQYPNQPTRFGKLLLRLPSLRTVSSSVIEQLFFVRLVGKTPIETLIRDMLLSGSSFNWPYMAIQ
Jurkat NFkB conf: inhibitors of the PMA/ionomycin-induced NF-kB reporter in Jurkat cells, retest; Jurkat NF-kB luciferase, 16 h; hit rate 27% among 2,700; inhibition, % at 4 µM; shares compounds with Jurkat NFkB inh;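 active = inhibition reaching about 45% at 4 µM in either replicate, limit read from the data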;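 also: plate controls were PMA/ionomycin stimulated DMSO wells for no effect and unstimulated DMSO wells for full effect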
* = called active by the depositor; / = no result given.

SMILES	Gli-Sufu antag	697 NFkB inh	Jurkat NFkB inh	GalR3 antagonist	NR2F2 inh	Jurkat NFkB conf
CC(C)(C)c1ccc(C(=O)Nc2ccccc2Cl)cc1	-137	-106	-249	-6	-41	-167
COc1cc(C(=O)Nc2ccc3c(c2)CCN3C(C)=O)cc(OC)c1OC	/	-14	68*	3	-18	38
COc1cc(NC(=O)c2csc(N)n2)cc(C(=O)Nc2cccc(C(F)(F)F)c2)c1	9	-33	64*	-5	17	-1
COc1cccc(-c2cc(=O)c3cc(NC(=O)c4ccc(Cl)cc4)ccc3[nH]2)c1	-8	-36	78*	-1	7	14
CCOc1ccc(-c2[nH]ncc2-c2ccc(OC)c(OC)c2)c(O)c1	0	-57	63*	-5	22	57*
COc1ccc(/C=C2\CCCC3C2=NN(C(=O)CSc2ncn[nH]2)C3c2ccc(OC)cc2)cc1 (stereo not given)	0	6	61*	-3	-8	-27
Cc1ccc(C(=O)Nc2ccc(N3CCCCC3)cc2)cc1	-123	-161	-176	-10	-33	-113
CN(C)c1cccc(/C=C2\CC3(OC(=O)C4CCCC4)CCCN2C3)c1 (stereo not given)	/	/	/	/	-6	/
Cc1ccc(-n2c(C)c3c(C)nnc(C)c3c2C)cc1C	30	0	2	-5	-15	/
O=c1c2ccccc2[nH]c(=S)n1Cc1cccnc1	0	3	6	-3	18	/
COc1ccc(-c2nnc(SCC(=O)Nc3ccccc3OC)o2)cc1	-5	-44	-183	-5	-22	-18
COC(=O)[C@H](CC(C)C)N(CCCc1cn(Cc2ccc(C)cc2)nn1)S(=O)(=O)c1ccccc1Br	/	/	/	/	7	/
CC(=O)Nc1ccc(NC(=O)c2csc([C@H]3C[C@H](O)[C@@H](CO)O3)n2)cc1	/	/	/	-6	9	/
CNC(=O)CSc1nc(SC)ns1	-1	12	-4	-4	0	/
COc1cccc(C(=O)Nc2ccc(N3CCN(C(=O)c4cccs4)CC3)cc2)c1	-10	-79	52*	-3	-7	14
COc1ccccc1/C=N/NS(=O)(=O)c1ccccc1	3	-20	91*	-3	-28	9
CCCc1cc2c(=O)c(-c3ccc4c(c3)OCCO4)coc2cc1OC(=O)c1ccco1	-56	-186	-89	-6	-8	/
COc1ccc(-c2cn3ccccc3n2)cc1	-78	-133	-122	-7	-45	/
COc1ccc(NC(=O)c2cnc(SCC(=O)NCCc3ccccc3)n(C)c2=O)cc1	10	-15	2	-1	11	/
O=C(Nc1ccc(Br)c(C(F)(F)F)c1)[C@@H]1CC=C[C@@H]2CCN(CC3CC3)C(=O)[C@@H]21	/	/	/	/	1	/
O=C(N1CCN(c2ccccn2)CC1)N1c2ccccc2Sc2ccccc21	16	-30	68*	4	24	24
O=c1cc(-c2cccc(F)c2)[nH]c2ccccc12	22	-26	72*	2	-64	62*
CC(OC(=O)C1=NN(c2ccccc2)C(=O)CC1)C(=O)NC1CCCCC1C (stereo not given)	-7	28	-2	-3	6	/
Cc1cc(C(=O)N2CC=C(c3ccccc3)CC2)c2ccccc2n1	28	-16	67*	-6	-20	45
CCOc1ccc(Br)cc1C1=CC(=O)C[C@H](c2ccc(OC)cc2)C1	9	-53	65*	-6	0	47
SMILES	Gli-Sufu antag	697 NFkB inh	Jurkat NFkB inh	GalR3 antagonist	NR2F2 inh	Jurkat NFkB conf
COC(=O)c1[nH]c2c(c1C)C(=O)CC(c1cc(OC)ccc1OC)C2 (stereo not given)	41	-27	61*	2	6	29
COc1ncc(-c2cc(C(C)=O)c3n(c2=O)CCC3)c(OC)n1	/	/	/	/	-9	/
CCOC(=O)c1[nH]c(C)c(C(=O)Nc2ccc(C)cc2C)c1C	-19	-62	53*	/	/	42
Cc1cc(-c2ccccc2)c2c(n1)sc1c(O)cc(=O)[nH]c12	7	9	2	-3	-2	/
COc1ccc(OC)c(S(=O)(=O)N2CCC(c3cn4ccccc4n3)CC2)c1	/	/	/	/	-5	/
O=S1(=O)c2ccc(Br)cc2OC[C@H](Cc2ccccc2)N1Cc1cn(CCC2OCCO2)nn1	/	/	/	/	10	/
O=C(Nc1cccc(-c2nc3ccccc3s2)c1)c1ccc2c(c1)OCO2	-14	-8	-14	3	-8	/
Cc1cccc(NC(=O)CNC(=O)[C@H]2O[C@@H](n3cnc4c(N)ncnc43)[C@H](O)[C@@H]2O)c1C	/	/	/	-5	0	/
CCOC(=O)c1c(C)[nH]c(C(=O)OCc2ccccc2F)c1C	-72	-196	-166	-9	-61	-115
COC(=O)c1c(-c2ccccc2OC)sc2ccc(OC)cc12	-19	8	-13	-4	-1	/
COc1cc(C2=NOC(C(=O)NCc3ccc(F)cc3)C2)cc(OC)c1OC (stereo not given)	46	29	68*	-3	-69	52*
O=C(c1cc(F)ccc1F)N1CCCC(c2nc(-c3cccs3)no2)C1 (stereo not given)	/	/	/	/	-13	/
Cc1csc(N(C(=O)c2cccc(S(=O)(=O)N3CCCC3)c2)c2ccccc2)n1	-3	-9	9	-3	5	/
Cc1ccc(C)c(NC(=O)C(Sc2nc3ccccc3c(=O)n2CC(C)C)c2ccccc2)c1 (stereo not given)	/	-16	65*	3	18	6
Cc1ccc(C)c(N2CN(Cc3cccnc3)CNC2=S)c1	0	-21	-10	3	-13	/
COc1ccccc1NC(=O)N1CCN(c2ccc3nncn3n2)CC1	-16	17	4	5	13	/
Cc1ccc(S(=O)(=O)N2CCCCC2CCNC(=O)C(=O)NCc2ccco2)cc1 (stereo not given)	0	-12	41	-8	10	/
C=CCn1c(Oc2cc(C)ccc2C)nc2c1c(=O)n(C)c(=O)n2C	2	-11	54*	1	2	16
Cc1cc(=O)[nH]c(SCC(=O)Nc2ccc(Cl)cc2)n1	/	/	/	/	13	/
COC(CNC(=O)[C@H](Cc1ccccc1)NC1(C(=O)NC2CCCCC2)CCC1)OC	/	/	/	/	7	/
CCCCCCNC(=O)C1CSCCS(=O)(=O)N1Cc1ccc(C)cc1 (stereo not given)	/	/	/	/	-12	/
FC(F)(F)Oc1ccc(Cn2ccc3ccc(-c4ccc5ccn(Cc6ccccc6)c5c4)cc32)cc1	/	/	/	/	26	/
CC(=O)c1sc2c(c1OC(=O)c1ccc(Cl)cc1Cl)c(=O)n(-c1ccccc1)c(=S)n2-c1ccccc1	11	-15	69*	-12	-15	87*
Cc1ccc(-n2c(C)cc(C(=O)COc3cccnc3[N+](=O)[O-])c2C)cc1	35	-11	37	-7	19	/
Cc1cc(C)c2ccc(N)nc2c1O	0	-2	52*	-4	12	14
